Sensor-assay potency score (higher = more potent) data for 36 sequences are collected here from the OligoGym collection.
Further: reference of the scale not given here.

One assay addresses SLC22A8. Description: pooled miR-30 sensor sort-seq; sequence = guide strand. As to conditions: shRNA.
Take TTGAGTTTGAGCTCCTCCAAGC: the sensor-assay potency score (higher = more potent) is -1.05.
For the sequence TAATTCACTTGTGTAGAGGAAG, the sensor-assay potency score (higher = more potent) is -0.618.
TTTGTTGGAGTTGCACACCAAG: the sensor-assay potency score (higher = more potent) is -1.22.
AACTATAGTAGGCAAAACCGGT displayed a sensor-assay potency score (higher = more potent) of -1.07.
Same read-out and setting: with TTGCACACCAAGTCCCACTCTG the figure was 0.471.
TCTGTCACAATGGAGTCCTTGG returned a sensor-assay potency score (higher = more potent) of -1.04.
Still for that read-out and setting: with TATAGTAGGCAAAACCGGTAGC the figure was 0.235; with TTCCACATTCAAGATGACGGTG, -0.373; with TTTCCAGACAAGACCAACCAGC, -0.636.
Turning to TTCTTCCACACCCATAGCCAAA, the sensor-assay potency score (higher = more potent) was -1.71.
Sequence TTCACTTGTGTAGAGGAAGAGG came in with a sensor-assay potency score (higher = more potent) of -0.683.
Regarding TTGAAGACAGCCACCCGCCGGA, the sensor-assay potency score (higher = more potent) is -0.0956.

The next assay deals with SLC23A2. Described as above. As to conditions: shRNA.
The sequence TATGCCATCAAGAACACAGGAG registered a sensor-assay potency score (higher = more potent) of 0.397.
Sequence TTCTGTTGAACTTCCAGCCTCC yielded a sensor-assay potency score (higher = more potent) of 0.654.
TAAATCATGTCTGATCGCTGGG had a sensor-assay potency score (higher = more potent) of 0.763.
TAAATCAATGAACTGCAGGTTA: the sensor-assay potency score (higher = more potent) came to 0.267.
The same measure, in the same setting: then TATGGAACCTTAAACCACGGGG, with -0.198; and TTCAACACTTGATCGATTCCTG, with 0.272.
Same read-out and setting: with TTCTGTCTGAGGTAACTTGGAA the figure was -0.6.
In turn, TTCCGTAGTGTAGATCGCCATG came in with a sensor-assay potency score (higher = more potent) of -1.38.
The same measure, in the same setting: with TAATACTAGGAATATTGTCAGC the figure was -0.987.
On the same count and under the same terms, then TATAAATCATGTCTGATCGCTG, with 0.473; and TTGTCTGTAGCAAAGTAGTGAT, with -0.911.
On the same count and under the same terms, with TTCTTGGATTTATAAATCGGGA the figure was -1.08.

The target of the next assay is SLC25A18. The description is as above. As to conditions: shRNA.
As for TTAAGGTTGGCAAACAGTGGGA, the sensor-assay potency score (higher = more potent) was -0.285.
Consider TTAAAATACAGAAACAACCCTT, for which the sensor-assay potency score (higher = more potent) was found to be 0.611.
For TCAAACTAGGTGCTGACTCTGA, the sensor-assay potency score (higher = more potent) was -0.384.
Sequence TTGAGGTAGCACTACAACGCAG returned a sensor-assay potency score (higher = more potent) of -1.18.
Still for that read-out and setting: then TTCGAGTTTTCAGAACATCTAG, with -0.224; and TCGAGTTTTCAGAACATCTAGA, with -0.0433.
For the sequence TAAAATACAGAAACAACCCTTC, the sensor-assay potency score (higher = more potent) is 0.73.
TTCTATTGTGACTACCTGTTAA registered a sensor-assay potency score (higher = more potent) of -0.81.
The sequence TGAGGTAGCACTACAACGCAGA yielded a sensor-assay potency score (higher = more potent) of -0.364.
Turning to TTGGTCTCAAACTAGGTGCTGA, the sensor-assay potency score (higher = more potent) is -0.0245.
TTTCAGAACATCTAGAGGCGTC: the sensor-assay potency score (higher = more potent) turned out to be 0.0336.
Sequence TTAACAATGCTAAATCCTCAAG yielded a sensor-assay potency score (higher = more potent) of -1.35.
